Data on 39 molecules can be found in the supplement of paper PMC12669032.

Structures are written as SMILES.

In the first experiment the test system is Fusobacterium nucleatum subsp. animalis. Description: growth AUC relative to DMSO control (median of replicates) (fraction); higher = more growth (less inhibition), active = hit call of the paper. Conditions: 20 µM; 24 h;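 active = AUC reduced over 20% with Padj below 0.05 in at least 2 of 3 replicates; inactive = otherwise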. The procedure, abridged:
(§1)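 Gut bacterial monocultures in mGAM were treated with 20 µM compound (1% DMSO) and grown anaerobically at 37 °C in round-bottom 96-well plates from OD600 0.05. OD600 was read hourly for 24 h, with the minimum OD set to 0. Area under the growth curve was normalised to the plate median of solvent-only wells, or to row and column medians on the industrial chemical plate. Each value is the median of three biological replicates, each grown on a separate day.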
For the molecule `CCCCCCCCCC[N+](C)(C)Cc1ccccc1.[Cl-]`, the “growth AUC” value is 1.02 (inactive).

On to `CN1CCC[C@H]1c1cccnc1`, for which the “growth AUC” value was 0.98 (inactive).

Turning to `O=C1NCCN1`, the “growth AUC” value was 1.03 (inactive).

Regarding `O=C(O)COc1cccc(Cl)c1Cl`, the “growth AUC” value is 1.12 (inactive).

In the next experiment the test system is Lactobacillus gasseri. Described as above. To be noted: 20 µM; 24 h. The procedure, abridged: as §1
In the case of `CN(C)C(=O)Nc1ccc(Cl)c(Cl)c1`, the “growth AUC” value was 0.968 (inactive).

Take `CCOC(=O)C1CC(=O)C(=C(O)C2CC2)C(=O)C1` (configuration not stated): the “growth AUC” value is 1.01 (inactive).

For the molecule `COC(=O)C(C)Oc1ccc(Cl)cc1C` (configuration not stated), the “growth AUC” value was 1.06 (inactive).

Take `FC(F)(F)C(=NOCC1OCCO1)c1ccc(Cl)cc1`: the “growth AUC” value is 1.01 (inactive).

Turning to `NC(=S)Nc1cccc2ccccc12`, the “growth AUC” value is 0.888 (inactive).

For the molecule `CC(C)c1cc(Oc2ccccc2)cc(C(C)C)c1NC(=S)NC(C)(C)C`, the “growth AUC” value is 0.978 (inactive).

In the case of `O=[N+](Nc1ccccc1)c1ccccc1`, the “growth AUC” value was 0.973 (inactive).

Take `Cc1[nH]n(C)c(=O)c1C(=O)c1ccc(C(F)(F)F)cc1S(C)(=O)=O`: the “growth AUC” value is 1.02 (inactive).

With `O=C=NC1CCC(CC2CCC(N=C=O)CC2)CC1` (configuration not stated), the “growth AUC” value was 0.921 (inactive).

For the molecule `CCc1cccc(C)c1N(COC(C)C)C(=O)CCl`, the “growth AUC” value is 0.99 (inactive).

Take `O=C(Nc1ccc(Cl)cc1C(O)c1ccccc1)c1ccncc1` (configuration not stated): the “growth AUC” value is 0.966 (inactive).

Turning to `CNC(=O)Nc1nc2ccccc2s1`, the “growth AUC” value was 0.944 (inactive).

`CC(C)CNC(=O)N1CCNC1=O`: the “growth AUC” value was 1.05 (inactive).

In the case of `C/C=C/C(=O)Oc1c(C(C)CCCCCC)cc([N+](=O)[O-])cc1[N+](=O)[O-]` (mixture of isomers), the “growth AUC” value was 0.273 (active).

As for `CCOC(=O)NCCOc1ccc(Oc2ccccc2)cc1`, the “growth AUC” value was 1.03 (inactive).

Take `NC(=O)Cc1cccc2ccccc12`: the “growth AUC” value was 1.04 (inactive).

Take `NS(=O)(=O)[O-].[NH4+]`: the “growth AUC” value is 0.996 (inactive).

Turning to `COC(=O)c1ccc(C(=O)OC)cc1`, the “growth AUC” value is 0.981 (inactive).

With `Nc1cc(Cl)nc(C(=O)O)c1Cl`, the “growth AUC” value was 0.961 (inactive).

For the molecule `CCc1cccc(C)c1N(C(=O)C(=O)O)[C@@H](C)C(=O)O`, the “growth AUC” value was 0.853 (inactive).

Turning to `O=S(=O)(Oc1ccc(Cl)cc1)c1ccccc1`, the “growth AUC” value is 0.99 (inactive).

Turning to `Oc1ccc2nc(-c3cscn3)[nH]c2c1`, the “growth AUC” value was 0.869 (inactive).

For `COC(=O)c1csc(C)c1S(=O)(=O)NC(=O)n1nc(OC)n(C)c1=O`, the “growth AUC” value is 0.805 (inactive).

On to `CCCCOCN(C(=O)CS(=O)(=O)[O-])c1c(CC)cccc1CC.[Na+]`, for which the “growth AUC” value was 0.914 (inactive).

As to `O.O.O=[N+]([O-])c1ccc([O-])cc1.[Na+]`, the “growth AUC” value is 1.01 (inactive).

For `COCC(=O)N(c1c(C)cccc1C(=O)O)C(C)C(=O)O` (configuration not stated), the “growth AUC” value was 1.07 (inactive).

Take `O=C(O)COc1ccc(Cl)cc1CO`: the “growth AUC” value is 0.852 (inactive).

As for `CCOc1ccc2c(c1)C(C)=CC(C)(C)N2`, the “growth AUC” value was 0.992 (inactive).

As to `CC(C)CCCCCOC(=O)C(C)Oc1ccc(Cl)cc1Cl` (configuration not stated), the “growth AUC” value is 0.817 (inactive).

As to `[S]`, the “growth AUC” value was 0.959 (inactive).

For `CCCC(C)(C)C(=O)Nc1ccc(Cl)cc1`, the “growth AUC” value is 1.1 (inactive).

As to `CSc1nnc(C(C)(C)C)c(=O)n1/N=C/C(C)C`, the “growth AUC” value was 1.08 (inactive).

In the case of `O=C(O)CCCc1c[nH]c2ccccc12`, the “growth AUC” value is 0.832 (inactive).

Take `C=C1C[C@]23C[C@@]1(O)CC[C@H]2[C@@]12C=C[C@H](O)[C@@](C)(C(=O)O1)[C@H]2[C@@H]3C(=O)O`: the “growth AUC” value was 0.921 (inactive).

`Nc1ccc(S(=O)(=O)Nc2nccs2)cc1`: the “growth AUC” value is 0.97 (inactive).

With `CCCCCCCCCC[N+](C)(C)Cc1ccccc1.[Cl-]`, the “growth AUC” value is 0.712 (inactive).

In the case of `CN1CCC[C@H]1c1cccnc1`, the “growth AUC” value was 0.941 (inactive).

In the case of `O=C1NCCN1`, the “growth AUC” value was 0.984 (inactive).

For `O=C(O)COc1cccc(Cl)c1Cl`, the “growth AUC” value was 1.11 (inactive).

The next experiment concerns Lactobacillus paracasei. Described as above. Conditions: 20 µM; 24 h. The procedure, abridged:
as §1
For `CN(C)C(=O)Nc1ccc(Cl)c(Cl)c1`, the “growth AUC” value was 0.971 (inactive).

With `CCOC(=O)C1CC(=O)C(=C(O)C2CC2)C(=O)C1` (configuration not stated), the “growth AUC” value is 0.937 (inactive).

For the molecule `COC(=O)C(C)Oc1ccc(Cl)cc1C` (configuration not stated), the “growth AUC” value is 1.01 (inactive).

Turning to `FC(F)(F)C(=NOCC1OCCO1)c1ccc(Cl)cc1`, the “growth AUC” value was 1.07 (inactive).

`NC(=S)Nc1cccc2ccccc12`: the “growth AUC” value is 0.946 (inactive).

Take `CC(C)c1cc(Oc2ccccc2)cc(C(C)C)c1NC(=S)NC(C)(C)C`: the “growth AUC” value was 1.03 (inactive).

For `O=[N+](Nc1ccccc1)c1ccccc1`, the “growth AUC” value is 1.04 (inactive).

In the case of `Cc1[nH]n(C)c(=O)c1C(=O)c1ccc(C(F)(F)F)cc1S(C)(=O)=O`, the “growth AUC” value was 1.03 (inactive).

For `O=C=NC1CCC(CC2CCC(N=C=O)CC2)CC1` (configuration not stated), the “growth AUC” value is 1.12 (inactive).

As to `CCc1cccc(C)c1N(COC(C)C)C(=O)CCl`, the “growth AUC” value is 1.07 (inactive).

In the case of `O=C(Nc1ccc(Cl)cc1C(O)c1ccccc1)c1ccncc1` (configuration not stated), the “growth AUC” value is 0.943 (inactive).

Take `CNC(=O)Nc1nc2ccccc2s1`: the “growth AUC” value is 0.953 (inactive).

As for `CC(C)CNC(=O)N1CCNC1=O`, the “growth AUC” value is 1.04 (inactive).

As to `C/C=C/C(=O)Oc1c(C(C)CCCCCC)cc([N+](=O)[O-])cc1[N+](=O)[O-]` (mixture of isomers), the “growth AUC” value is 0.41 (active).

With `CCOC(=O)NCCOc1ccc(Oc2ccccc2)cc1`, the “growth AUC” value is 0.949 (inactive).

Regarding `NC(=O)Cc1cccc2ccccc12`, the “growth AUC” value is 1.01 (inactive).

On to `NS(=O)(=O)[O-].[NH4+]`, for which the “growth AUC” value is 0.997 (inactive).

Regarding `COC(=O)c1ccc(C(=O)OC)cc1`, the “growth AUC” value is 0.958 (inactive).

For the molecule `Nc1cc(Cl)nc(C(=O)O)c1Cl`, the “growth AUC” value is 1.24 (inactive).

Regarding `CCc1cccc(C)c1N(C(=O)C(=O)O)[C@@H](C)C(=O)O`, the “growth AUC” value was 1.01 (inactive).

Take `O=S(=O)(Oc1ccc(Cl)cc1)c1ccccc1`: the “growth AUC” value was 1.08 (inactive).

Consider `Oc1ccc2nc(-c3cscn3)[nH]c2c1`, for which the “growth AUC” value was 0.997 (inactive).

As for `COC(=O)c1csc(C)c1S(=O)(=O)NC(=O)n1nc(OC)n(C)c1=O`, the “growth AUC” value is 0.993 (inactive).

For `CCCCOCN(C(=O)CS(=O)(=O)[O-])c1c(CC)cccc1CC.[Na+]`, the “growth AUC” value is 0.957 (inactive).

Turning to `O.O.O=[N+]([O-])c1ccc([O-])cc1.[Na+]`, the “growth AUC” value was 1.04 (inactive).

`COCC(=O)N(c1c(C)cccc1C(=O)O)C(C)C(=O)O` (configuration not stated): the “growth AUC” value is 0.734 (inactive).

As for `O=C(O)COc1ccc(Cl)cc1CO`, the “growth AUC” value is 0.993 (inactive).

Take `CCOc1ccc2c(c1)C(C)=CC(C)(C)N2`: the “growth AUC” value was 1.02 (inactive).

Regarding `CC(C)CCCCCOC(=O)C(C)Oc1ccc(Cl)cc1Cl` (configuration not stated), the “growth AUC” value was 0.962 (inactive).

For `[S]`, the “growth AUC” value was 1.01 (inactive).

As to `CCCC(C)(C)C(=O)Nc1ccc(Cl)cc1`, the “growth AUC” value was 0.989 (inactive).

`CSc1nnc(C(C)(C)C)c(=O)n1/N=C/C(C)C`: the “growth AUC” value was 1.03 (inactive).

With `O=C(O)CCCc1c[nH]c2ccccc12`, the “growth AUC” value is 0.884 (inactive).

Regarding `C=C1C[C@]23C[C@@]1(O)CC[C@H]2[C@@]12C=C[C@H](O)[C@@](C)(C(=O)O1)[C@H]2[C@@H]3C(=O)O`, the “growth AUC” value is 0.94 (inactive).

As to `Nc1ccc(S(=O)(=O)Nc2nccs2)cc1`, the “growth AUC” value was 1.02 (inactive).

On to `CCCCCCCCCC[N+](C)(C)Cc1ccccc1.[Cl-]`, for which the “growth AUC” value was 1.06 (inactive).

Consider `CN1CCC[C@H]1c1cccnc1`, for which the “growth AUC” value was 0.991 (inactive).

For the molecule `O=C1NCCN1`, the “growth AUC” value is 0.904 (inactive).

Turning to `O=C(O)COc1cccc(Cl)c1Cl`, the “growth AUC” value is 0.898 (inactive).
